The source made the active and inactive calls.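 The calls were made as follows: active = target enzyme inhibited at least 50% at a set dose, and selective over every off-target enzyme by a set factor; inactive = weaker inhibition or too little selectivity.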
Experiments:
[1] = pPAFAH inhibition and serine hydrolase selectivity, SAR follow-up, selectivity assay for pPAFAH inhibitor project, biochemical, gel-based, FP-Rh fluorescence, complex proteome, SAR compounds (AID 588774); settings: gel-based competitive ABPP, MW 30 kDa, anti-targets inhibited, at 10 µM;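 as to inhibition: 0% = DMSO-only band intensity and 100% = blank gel background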
MW 30 kDa = experiment: as above; settings: gel-based competitive ABPP, at 10 µM, stronger effect = higher value

Cc1cc(N2CCN(C(=O)n3ncc(-c4ccc(Cl)c(Cl)c4)n3)CC2)c2ccccc2n1
anti-target count [1]: 8
inhibition (MW 30 kDa): 93% (inactive)

Cc1cc(N2CCN(C(=O)Oc3ccc(C4CCCCC4)cc3)CC2)c2ccccc2n1
anti-target count [1]: 0
inhibition (MW 30 kDa): 0% (inactive)

COc1ccc(-c2cnn(C(=O)N3CCN(c4cc(C)nc5ccccc45)CC3)n2)cc1
anti-target count [1]: 8
inhibition (MW 30 kDa): 79% (inactive)

Cc1cc(N2CCN(C(=O)Oc3ccc(-n4cccc4)cc3)CC2)c2ccccc2n1
anti-target count [1]: 0
inhibition (MW 30 kDa): 0% (inactive)

Cc1cc(N2CCN(C(=O)n3ncc(-c4ccc([N+](=O)[O-])cc4)n3)CC2)c2ccccc2n1
anti-target count [1]: 9
inhibition (MW 30 kDa): 91% (inactive)

Cc1cc(N2CCN(C(=O)Oc3ccc(-c4ccc(Br)cc4)cc3)CC2)c2ccccc2n1
anti-target count [1]: 0
inhibition (MW 30 kDa): 0% (inactive)

O=C(Oc1noc2cc(Cl)ccc12)N1CCCCC1
anti-target count [1]: 2
inhibition (MW 30 kDa): 100% (inactive)

Cc1cc(N2CCN(C(=O)Oc3ccc([N+](=O)[O-])cc3)CC2)c2ccccc2n1
anti-target count [1]: 2
inhibition (MW 30 kDa): 0% (inactive)

Cc1cc(N2CCN(C(=O)Oc3ccc(C4CCCC4)cc3)CC2)c2ccccc2n1
anti-target count [1]: 0
inhibition (MW 30 kDa): 0% (inactive)

Cc1cc(N2CCN(C(=O)Oc3ccc(-c4ccccc4)cc3)CC2)c2ccccc2n1
anti-target count [1]: 0
inhibition (MW 30 kDa): 0% (inactive)

Cc1cc(N2CCN(C(=O)n3oc4cc(Cl)ccc4c3=O)CC2)c2ccccc2n1
anti-target count [1]: 3
inhibition (MW 30 kDa): 39% (inactive)

Cc1cc(N2CCN(C(=O)Oc3noc4cc(Cl)ccc34)CC2)c2ccccc2n1
anti-target count [1]: 4
inhibition (MW 30 kDa): 0% (inactive)

O=C(Oc1noc2cc(Cl)ccc12)N1CCOCC1
anti-target count [1]: 3
inhibition (MW 30 kDa): 97% (inactive)

O=C(N1CCOCC1)n1oc2cc(Cl)ccc2c1=O
anti-target count [1]: 6
inhibition (MW 30 kDa): 78% (inactive)

Cc1cc(N2CCN(C(=O)n3ncc(-c4ccccc4)n3)CC2)c2ccccc2n1
anti-target count [1]: 9
inhibition (MW 30 kDa): 88% (inactive)

Cc1cc(N2CCN(C(=O)n3ncc(-c4ccc(OC(F)(F)F)cc4)n3)CC2)c2ccccc2n1
anti-target count [1]: 9
inhibition (MW 30 kDa): 100% (inactive)

Cc1cc(N2CCN(C(=O)Oc3ccc(C(F)(F)F)cc3)CC2)c2ccccc2n1
anti-target count [1]: 1
inhibition (MW 30 kDa): 0% (inactive)

Source: PubChem BioAssay AID588774 (The Scripps Research Institute Molecular Screening Center, 2011)
